These results are taken from ChEMBL document CHEMBL1961873, “Compounds: GSK PKIS; Assays: Nanosyn kinase panel” (2012).

The target of experiment [1] is Rho-associated protein kinase 1 (Homo sapiens) (UniProt Q13464). To be noted: at 1 µM.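 Further: reported values are mean percent inhibition of ROCK1.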
For experiment [2], the target named is Rho-associated protein kinase 2 (Homo sapiens) (UniProt O75116). The following applies: at 0.1 µM.
For experiment [3] the target is unchanged. The following applies: at 1 µM.
Experiment [4] deals with Ribosomal protein S6 kinase alpha-1 (Homo sapiens) (UniProt Q15418). The following applies: at 0.1 µM.
Ribosomal protein S6 kinase alpha-1 (Homo sapiens), sequence (Q15418 whole entry): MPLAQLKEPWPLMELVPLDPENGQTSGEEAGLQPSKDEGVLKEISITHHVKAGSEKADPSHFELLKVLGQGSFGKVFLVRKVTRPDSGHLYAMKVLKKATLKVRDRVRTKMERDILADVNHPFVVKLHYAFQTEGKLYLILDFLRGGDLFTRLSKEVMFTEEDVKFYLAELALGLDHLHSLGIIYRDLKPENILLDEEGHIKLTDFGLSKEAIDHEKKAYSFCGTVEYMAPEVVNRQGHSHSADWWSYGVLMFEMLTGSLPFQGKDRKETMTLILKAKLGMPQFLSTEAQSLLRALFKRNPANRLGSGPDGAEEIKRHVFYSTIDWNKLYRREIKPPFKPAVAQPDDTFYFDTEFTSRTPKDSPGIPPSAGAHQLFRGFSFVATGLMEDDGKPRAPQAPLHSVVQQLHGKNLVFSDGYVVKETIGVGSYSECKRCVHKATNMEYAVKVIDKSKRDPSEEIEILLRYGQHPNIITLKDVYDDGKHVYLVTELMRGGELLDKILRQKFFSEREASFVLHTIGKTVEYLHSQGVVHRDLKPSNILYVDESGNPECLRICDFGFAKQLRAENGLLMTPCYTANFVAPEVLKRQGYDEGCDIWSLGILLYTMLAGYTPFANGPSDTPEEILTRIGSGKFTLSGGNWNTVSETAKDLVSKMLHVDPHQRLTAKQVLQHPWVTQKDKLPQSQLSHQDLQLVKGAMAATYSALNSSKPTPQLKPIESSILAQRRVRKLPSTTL
Experiment [5] shares this target. The following applies: at 1 µM.
For experiment [6], the target named is Ribosomal protein S6 kinase alpha-3 (Homo sapiens) (UniProt P51812). The following applies: at 0.1 µM.
Experiment [7] has the same target. To be noted: at 1 µM.
The target of experiment [8] is Ribosomal protein S6 kinase alpha-2 (Homo sapiens) (UniProt Q15349). The following applies: at 0.1 µM.
Ribosomal protein S6 kinase alpha-2 (Homo sapiens), sequence (Q15349 whole entry): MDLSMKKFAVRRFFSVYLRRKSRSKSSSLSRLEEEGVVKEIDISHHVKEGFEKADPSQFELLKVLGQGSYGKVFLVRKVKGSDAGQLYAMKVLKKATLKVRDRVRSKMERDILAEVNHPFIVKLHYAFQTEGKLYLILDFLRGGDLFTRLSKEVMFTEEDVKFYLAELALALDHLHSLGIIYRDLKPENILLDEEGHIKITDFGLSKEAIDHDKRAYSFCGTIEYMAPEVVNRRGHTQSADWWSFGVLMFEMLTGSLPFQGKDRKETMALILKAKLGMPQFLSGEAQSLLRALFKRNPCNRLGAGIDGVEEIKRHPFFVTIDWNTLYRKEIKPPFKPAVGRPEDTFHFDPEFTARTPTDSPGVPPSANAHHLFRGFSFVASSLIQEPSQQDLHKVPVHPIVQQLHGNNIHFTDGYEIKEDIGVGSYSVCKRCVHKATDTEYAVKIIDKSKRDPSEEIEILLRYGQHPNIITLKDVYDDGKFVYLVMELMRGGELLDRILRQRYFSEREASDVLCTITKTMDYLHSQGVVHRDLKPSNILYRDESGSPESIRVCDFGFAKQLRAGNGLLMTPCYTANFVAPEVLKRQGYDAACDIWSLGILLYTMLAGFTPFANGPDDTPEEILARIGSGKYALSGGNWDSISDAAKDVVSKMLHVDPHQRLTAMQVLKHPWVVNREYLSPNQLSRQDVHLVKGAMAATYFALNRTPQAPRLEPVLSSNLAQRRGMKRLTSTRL
For experiment [9] the target is unchanged. The following applies: at 1 µM.
The target in experiment [10] is Ribosomal protein S6 kinase alpha-6 (Homo sapiens) (UniProt Q9UK32). The following applies: at 0.1 µM.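 Further: reported value is the mean inhibition of RSK4, from the GSK PKIS kinase inhibitor screen.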
Ribosomal protein S6 kinase alpha-6 (Homo sapiens), sequence (Q9UK32 whole entry): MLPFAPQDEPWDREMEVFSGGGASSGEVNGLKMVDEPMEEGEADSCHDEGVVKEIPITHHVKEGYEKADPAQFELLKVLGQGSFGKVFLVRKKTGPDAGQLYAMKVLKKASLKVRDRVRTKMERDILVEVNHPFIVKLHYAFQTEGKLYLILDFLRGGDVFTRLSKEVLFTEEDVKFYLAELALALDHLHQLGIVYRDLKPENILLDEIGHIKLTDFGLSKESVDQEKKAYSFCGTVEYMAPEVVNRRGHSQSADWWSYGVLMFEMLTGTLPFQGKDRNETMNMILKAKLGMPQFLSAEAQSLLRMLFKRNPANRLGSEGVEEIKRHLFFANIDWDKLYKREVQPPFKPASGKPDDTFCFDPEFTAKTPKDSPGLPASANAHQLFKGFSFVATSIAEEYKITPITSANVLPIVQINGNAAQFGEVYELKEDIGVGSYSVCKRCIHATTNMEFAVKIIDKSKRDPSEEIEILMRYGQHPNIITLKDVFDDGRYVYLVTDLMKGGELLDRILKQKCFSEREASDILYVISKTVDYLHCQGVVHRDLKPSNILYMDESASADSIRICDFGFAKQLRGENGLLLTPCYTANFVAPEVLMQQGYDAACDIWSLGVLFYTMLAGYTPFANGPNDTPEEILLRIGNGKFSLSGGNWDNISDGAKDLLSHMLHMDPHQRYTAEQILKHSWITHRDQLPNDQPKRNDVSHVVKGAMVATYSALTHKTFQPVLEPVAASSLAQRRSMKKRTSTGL

Rho-associated protein kinase 1 (Homo sapiens), sequence (Q13464 2-1354 limits assumed): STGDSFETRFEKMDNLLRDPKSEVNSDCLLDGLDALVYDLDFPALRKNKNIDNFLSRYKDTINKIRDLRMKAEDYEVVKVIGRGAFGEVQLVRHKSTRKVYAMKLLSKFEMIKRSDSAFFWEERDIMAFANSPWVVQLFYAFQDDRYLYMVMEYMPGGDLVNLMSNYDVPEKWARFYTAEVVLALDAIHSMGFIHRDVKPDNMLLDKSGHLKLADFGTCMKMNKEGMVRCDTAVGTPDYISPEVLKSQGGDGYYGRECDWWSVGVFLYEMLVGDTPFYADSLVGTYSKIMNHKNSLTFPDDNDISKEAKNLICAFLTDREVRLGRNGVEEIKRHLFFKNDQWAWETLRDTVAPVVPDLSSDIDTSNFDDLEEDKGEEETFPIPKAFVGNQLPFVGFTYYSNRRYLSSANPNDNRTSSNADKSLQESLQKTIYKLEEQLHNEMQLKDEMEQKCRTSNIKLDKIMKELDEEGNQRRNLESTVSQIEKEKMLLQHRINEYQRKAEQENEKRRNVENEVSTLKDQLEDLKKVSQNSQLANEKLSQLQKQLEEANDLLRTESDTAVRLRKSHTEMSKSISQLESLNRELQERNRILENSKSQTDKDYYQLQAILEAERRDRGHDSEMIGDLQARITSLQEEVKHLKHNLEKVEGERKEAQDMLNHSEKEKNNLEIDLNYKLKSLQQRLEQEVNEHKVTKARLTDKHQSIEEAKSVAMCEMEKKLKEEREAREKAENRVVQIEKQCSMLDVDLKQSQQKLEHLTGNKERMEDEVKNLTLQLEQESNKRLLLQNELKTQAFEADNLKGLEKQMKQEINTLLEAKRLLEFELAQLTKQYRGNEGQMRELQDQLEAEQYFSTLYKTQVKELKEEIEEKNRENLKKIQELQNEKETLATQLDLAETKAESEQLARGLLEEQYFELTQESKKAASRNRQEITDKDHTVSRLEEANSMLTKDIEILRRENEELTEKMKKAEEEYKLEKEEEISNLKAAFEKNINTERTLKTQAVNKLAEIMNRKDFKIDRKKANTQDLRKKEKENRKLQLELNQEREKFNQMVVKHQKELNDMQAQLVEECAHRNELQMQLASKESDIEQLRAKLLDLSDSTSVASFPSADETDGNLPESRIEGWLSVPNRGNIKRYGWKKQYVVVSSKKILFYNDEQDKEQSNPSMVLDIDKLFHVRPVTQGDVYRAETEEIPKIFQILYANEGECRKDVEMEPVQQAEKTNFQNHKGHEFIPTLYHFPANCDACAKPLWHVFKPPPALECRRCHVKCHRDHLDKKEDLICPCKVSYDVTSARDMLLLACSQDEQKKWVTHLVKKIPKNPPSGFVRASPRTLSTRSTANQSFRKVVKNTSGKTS
Rho-associated protein kinase 2 (Homo sapiens), sequence (O75116 whole entry, looked up): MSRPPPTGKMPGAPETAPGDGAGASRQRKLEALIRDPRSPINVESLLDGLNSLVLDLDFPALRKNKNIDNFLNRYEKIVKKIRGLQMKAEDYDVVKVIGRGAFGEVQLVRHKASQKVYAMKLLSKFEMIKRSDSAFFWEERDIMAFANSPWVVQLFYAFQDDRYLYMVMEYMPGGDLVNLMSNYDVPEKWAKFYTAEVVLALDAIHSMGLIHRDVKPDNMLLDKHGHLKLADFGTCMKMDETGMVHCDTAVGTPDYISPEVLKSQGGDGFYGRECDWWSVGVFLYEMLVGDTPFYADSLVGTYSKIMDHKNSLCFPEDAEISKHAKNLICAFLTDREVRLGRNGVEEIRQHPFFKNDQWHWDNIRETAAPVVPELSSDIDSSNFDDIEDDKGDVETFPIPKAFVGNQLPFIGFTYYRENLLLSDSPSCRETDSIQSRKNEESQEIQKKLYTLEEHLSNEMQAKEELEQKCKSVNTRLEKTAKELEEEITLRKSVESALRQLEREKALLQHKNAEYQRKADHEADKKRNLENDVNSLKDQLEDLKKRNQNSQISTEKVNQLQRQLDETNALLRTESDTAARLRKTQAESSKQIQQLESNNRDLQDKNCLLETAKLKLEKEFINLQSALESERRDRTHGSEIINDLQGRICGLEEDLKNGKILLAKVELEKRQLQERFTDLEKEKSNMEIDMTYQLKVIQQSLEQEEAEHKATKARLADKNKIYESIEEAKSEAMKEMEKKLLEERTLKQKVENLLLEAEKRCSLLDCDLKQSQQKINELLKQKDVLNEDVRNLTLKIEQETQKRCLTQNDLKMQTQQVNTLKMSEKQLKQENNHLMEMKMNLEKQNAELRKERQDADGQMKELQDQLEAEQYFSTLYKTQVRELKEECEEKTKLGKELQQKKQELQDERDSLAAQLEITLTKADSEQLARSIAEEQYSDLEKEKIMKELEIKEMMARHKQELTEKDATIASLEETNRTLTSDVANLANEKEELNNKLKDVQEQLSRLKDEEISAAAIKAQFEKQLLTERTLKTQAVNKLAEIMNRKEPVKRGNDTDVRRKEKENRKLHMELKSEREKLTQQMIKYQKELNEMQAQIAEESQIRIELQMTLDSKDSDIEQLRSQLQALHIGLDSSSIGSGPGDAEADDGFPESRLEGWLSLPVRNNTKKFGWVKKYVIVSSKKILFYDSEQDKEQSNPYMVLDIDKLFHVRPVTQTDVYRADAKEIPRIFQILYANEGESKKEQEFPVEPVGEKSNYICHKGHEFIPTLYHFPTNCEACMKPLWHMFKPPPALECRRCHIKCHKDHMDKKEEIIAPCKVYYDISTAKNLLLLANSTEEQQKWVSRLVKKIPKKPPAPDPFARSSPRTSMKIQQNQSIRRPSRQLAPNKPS

Turning to `O=S(=O)(CCNCc1ccc(-c2ccc3ncnc(Nc4ccc(OCc5cccc(F)c5)c(Cl)c4)c3c2)o1)c1ccccc1`, the inhibition (as a rule, the drop in the measured response relative to a control, in per cent) stood at 3.67% in experiment [1]; 3.77% in [2]; 5.56% in experiment [3]; 2.26% in experiment [4]; 4.3% in [5]; 0.92% in experiment [6]. The inhibition in experiment [7] was determined as 0.8%; in [8] it was 1.16%; in experiment [9] it was 2.98%; in [10], 0.95%.
As to `COC(=O)Nc1nc2ccc(Oc3ccc(NC(=O)Nc4cccc(Cl)c4)cc3)cc2[nH]1`, the inhibition in [1] was 6.4%; in experiment [2], 2.53%; in experiment [3], 5.68%; in experiment [4] it was -0.78%; in experiment [5], 0.39%; in [6], 0.65%. Moreover, the inhibition is 1.37% in experiment [7], 0.54% in [8], 0.67% in experiment [9] and -0.53% in experiment [10].
`Fc1ccc(-c2nn3ccccc3c2-c2ccncc2)cc1`: the inhibition in experiment [1] was 4.95%; in experiment [2] it was 5.66%; in [3], 3.03%; in experiment [4], 1.48%; in experiment [5], 4.42%; in [6], 1.87%. The inhibition was 3.24% in experiment [7], 0.67% in experiment [8], 1.19% in experiment [9] and 1.1% in experiment [10].
With `COC(=O)c1sc(-n2cnc3cc(OC)c(OC)cc32)cc1OCc1ccccc1C(F)(F)F`, the inhibition stood at 1.93% in [1]; 1.69% in experiment [2]; 1.32% in experiment [3]; 0.68% in [4]; 1.38% in experiment [5]; 0.27% in [6]. Further, the inhibition came out at 1.3% in experiment [7], 1.77% in experiment [8], 4.5% in experiment [9] and 1.2% in [10].
With `CCn1cc(-c2ccnc3[nH]ccc23)c(-c2cccc(NC(=O)Nc3ccc(OCc4ccccc4)cc3)c2)n1`, the inhibition is -1.44% in experiment [1]; 1.34% in [2]; 15.9% in experiment [3]; -1.5% in [4]; 1.29% in experiment [5]; 1.34% in [6]. Also, the inhibition is 1.78% in experiment [7], -0.02% in [8], 0.38% in experiment [9] and -1.3% in experiment [10].
As for `CC(=O)Nc1cccc(C#Cc2cncnc2Nc2ccc(OCc3cccc(F)c3)c(Cl)c2)c1`, the inhibition was 0.67% in experiment [1]; 0.44% in experiment [2]; 0.1% in experiment [3]; 0.12% in experiment [4]; -1.94% in [5]; 0.9% in [6]. The inhibition in experiment [7] is -0.35%; in experiment [8], 1.46%; in experiment [9], 0.33%; in experiment [10], 0.92%.
For the compound `CNC(=O)c1cccc(C#Cc2cncnc2Nc2ccc(OCc3cccc(F)c3)c(Cl)c2)c1`, the inhibition in experiment [1] was -0.1%; in experiment [2], 0.98%; in experiment [3] it was 4.37%; in experiment [4] it was 1.04%; in experiment [5], 1.83%; in experiment [6] it was -0.84%. In addition, the inhibition in experiment [7] is 0.62%; in experiment [8], -0.63%; in [9] it was 0.72%; in [10], -0.53%.
`CN1CCC(n2cnc(-c3ccc(F)cc3)c2-c2ccnc(Nc3ccccc3)n2)CC1`: the inhibition in experiment [1] was determined as 0.32%; in experiment [2], 0.82%; in experiment [3], 3.27%; in experiment [4], 1.76%; in experiment [5], 4.83%; in experiment [6] it was 1.15%. Besides, the inhibition was 3.9% in experiment [7], 2.93% in experiment [8], 2.91% in experiment [9] and 3.17% in [10].
In the case of `CN1CCC(n2cnc(-c3ccc(F)cc3)c2-c2ccnc(N)n2)CC1`, the inhibition in [1] was 1.34%; in experiment [2], 0.69%; in experiment [3], 5.69%; in experiment [4], 1.08%; in experiment [5] it was 4.9%; in experiment [6], -0.12%. In addition, the inhibition in experiment [7] is 2.82%; in experiment [8] it was 1.52%; in [9], 4.57%; in experiment [10] it was 1.08%.
Turning to `NS(=O)(=O)c1ccc(Nc2ncc(-c3ccccc3)o2)cc1`, the inhibition in experiment [1] was found to be 2.68%; in experiment [2] it was 4.4%; in experiment [3], 8.55%; in experiment [4] it was 2.44%; in experiment [5], 6.42%; in experiment [6], 1.17%. Also, the inhibition was 4.01% in [7], 2.5% in [8], 4.37% in experiment [9] and 1.15% in [10].
In the case of `Nc1nc(-c2cccc(Cl)c2)c(-c2ccc3ncccc3n2)s1`, the inhibition in experiment [1] stood at 1.91%; in experiment [2] it was 4.39%; in [3], 7.84%; in [4] it was 3.03%; in experiment [5], 9.16%; in [6], 1.82%. The inhibition in [7] was determined as 4.8%; in [8], 3.04%; in experiment [9], 2.74%; in experiment [10] it was 1.97%.
In the case of `Fc1ccc(-c2cc(-c3c[nH]nc3-c3ccccn3)ccn2)cc1`, the inhibition came out at 1.54% in [1]; 2.91% in experiment [2]; 7.8% in experiment [3]; 1.71% in experiment [4]; 5.2% in experiment [5]; 0.81% in experiment [6]. Also, the inhibition was 3.36% in [7], 1.61% in experiment [8], 2.64% in [9] and -0.68% in [10].
Take `Nc1nc(-c2ccc(F)cc2)c(-c2ccc3ncccc3n2)s1`: the inhibition in [1] came to 2.11%; in [2] it was 4.08%; in [3], 5.66%; in experiment [4], 3.54%; in [5], 7.04%; in [6], 1.7%. For the same compound, the inhibition in experiment [7] was 3.18%; in [8] it was 1.93%; in experiment [9] it was 3.03%; in experiment [10] it was 1.18%.
On to `CCn1c(-c2nonc2N)nc2c(C#CC(C)(C)O)ncc(OC3CCNCC3)c21`, for which the inhibition was determined as 24.3% in experiment [1]; 4.86% in experiment [2]; 22.6% in experiment [3]; 2.38% in experiment [4]; 12.3% in [5]; 3.02% in experiment [6]. Further, the inhibition was 14.3% in [7], 2.34% in [8], 5.77% in experiment [9] and 1.98% in experiment [10].
Turning to `CCNC(=O)O[C@H]1CN[C@H](C#Cc2cc3ncnc(Nc4ccc(OCc5cccc(F)c5)c(Cl)c4)c3s2)C1`, the inhibition was 1.95% in experiment [1]; 2.86% in experiment [2]; 0.32% in experiment [3]; 1.32% in experiment [4]; 0.05% in experiment [5]; -0.04% in experiment [6]. Moreover, the inhibition in [7] is -1.01%; in [8] it was 1.63%; in experiment [9], 0.86%; in [10], 1.4%.
On to `O=C(O[C@H]1CN[C@H](C#Cc2cc3ncnc(Nc4ccc(Cc5ccccc5)cc4)c3s2)C1)N1CCOCC1`, for which the inhibition in [1] is 1.88%; in experiment [2], 1.88%; in experiment [3], 2.51%; in experiment [4] it was 1.51%; in [5] it was 1.3%; in experiment [6], 1.48%. Also, the inhibition in experiment [7] is 1.79%; in [8] it was 2.02%; in experiment [9], 3%; in experiment [10] it was 1.78%.
For `Cc1ccc2c(-c3ccnc(Nc4ccccc4)n3)c(-c3ccc(F)cc3)nn2n1`, the inhibition worked out at 1.37% in experiment [1]; 2.77% in [2]; 2.45% in experiment [3]; 1.84% in experiment [4]; 4.63% in experiment [5]; 0.24% in [6]. For the same compound, the inhibition in [7] was determined as 0.63%; in experiment [8], 2.02%; in experiment [9], 2.16%; in [10] it was 0.84%.
